# Laboratory results from PubChem BioAssay (NCATS).
# Results filed as inconclusive are left out. Where a call stands in place of a potency, no number is given. Unmarked numbers belong to inactive results. Activity calls are given as the source filed them. Calls follow the shape of the dose curve; as a rule, active = well fitted curve in the direction sought with a large enough effect; inconclusive = small, poorly fitted or top-dose-only effect, or another doubt; inactive = no such curve, though single readings can be large; an effect the other way counts as inactive or inconclusive.
# Key:
# [1] = molecular target: Calcium and integrin-binding protein 1 (Homo sapiens) (UniProt Q99828); assay: Primary qHTS for Identification of Calcium Integrin Binding Protein 1 (CIB1) Competitor (AID 1508620);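 also: GST tagged CIB1 binding a fluorescein labelled alphaIIb integrin peptide tracer; top concentration of the series differs between compounds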
# Sequence of Calcium and integrin-binding protein 1 (Homo sapiens) (Q99828 whole entry, looked up): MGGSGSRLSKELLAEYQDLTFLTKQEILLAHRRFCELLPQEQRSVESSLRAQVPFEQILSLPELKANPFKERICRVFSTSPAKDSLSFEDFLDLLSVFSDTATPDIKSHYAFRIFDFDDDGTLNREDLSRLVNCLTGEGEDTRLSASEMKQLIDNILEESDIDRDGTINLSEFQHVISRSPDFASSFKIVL
# Summary of the method: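 Fluorescence polarization competition: GST-tagged CIB1 (1 uM final) preincubated with compound 15 min at room temperature, then FITC-labelled alphaIIb peptide (100 nM final) added. After 15 min at room temperature, polarization read at Ex 480/Em 540.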
# [2] = Primary qHTS for inhibitors of nuclear receptor binding SET domain protein 2 (NSD2) in an isogenic RCH-ACV NSD2 p.E1099K mutant (9B) (AID 1645876); also: nearly all actives have a fitted effect of over 70% in size; also: potency is read from the fitted curve at half-maximal effect
# [3] = Primary qHTS for inhibitors of nuclear receptor binding SET domain protein 2 (NSD2) in an RCH-ACV wild type WT cells (2C) (AID 1645877); also: nearly all actives have a fitted effect of over 70% in size; also: potency is read from the fitted curve at half-maximal effect
smiles,measurement,setting,value
C[C@@H]1O[C@@H](O[C@@H]2[C@@H](O)[C@H](O[C@H]3[C@H](O[C@H]4CC[C@@]5(C)C(CC[C@]6(C)C5CC=C5[C@@H]7CC(C)(C)CC[C@]7(C(=O)O[C@@H]7O[C@H](CO)[C@@H](O)[C@H](O)[C@H]7O[C@@H]7O[C@@H](C)[C@H](O[C@@H]8O[C@@H](C)[C@H](O)[C@@H](O)[C@H]8O)[C@@H](O)[C@H]7O)CC[C@]56C)[C@@]4(C)CO)O[C@H](C(=O)O)[C@@H](O)[C@@H]3O)O[C@H](CO)[C@H]2O)[C@H](O)[C@H](O)[C@H]1O (some centres not stated),"activity change, negative = inhibition",[1],4.5% [at 12.4 µM]
same,"activity change, negative = viability loss",[2],-0.268% [at 9.23 µM]
same,"activity change, negative = cell killing",[3],-3.64% [at 9.23 µM]
CC(C)CC(=O)O[C@@H]1OC=C(CO[C@@H]2O[C@H](CO)[C@@H](O)[C@H](O)[C@H]2O)[C@H]2[C@@H]3O[C@H]3[C@@](O)(CO)[C@@H]12,Potency,[1],inactive
same,Potency,[2],inactive
same,Potency,[3],inactive
CC1(C)CC[C@]2(C(=O)O[C@@H]3O[C@H](CO)[C@@H](O)[C@H](O)[C@H]3O)CC[C@]3(C)C(=CCC4[C@@]5(C)CC[C@H](O[C@@H]6O[C@H](C(=O)O)[C@@H](O)[C@H](O[C@@H]7O[C@H](CO)[C@H](O)[C@H](O)[C@H]7O)[C@H]6O)C(C)(C)C5CC[C@]43C)C2C1 (some centres not stated),Potency,[1],inactive
same,"activity change, negative = viability loss",[2],-8.36% [at 9.23 µM]
same,"activity change, negative = cell killing",[3],-15.1% [at 9.23 µM]
C=C1C[C@@]23CCC4[C@@](C)(CCC[C@@]4(C)C(=O)OC)C2CC[C@@H]1C3 (some centres not stated),Potency,[1],inactive
same,Potency,[2],inactive
same,Potency,[3],inactive
CC/C=C\CCO[C@@H]1O[C@H](CO[C@@H]2OC[C@H](O)[C@H](O)[C@H]2O)[C@@H](O)[C@H](O)[C@H]1O,Potency,[1],inactive
same,Potency,[2],inactive
same,Potency,[3],inactive
CO[C@H]1C[C@@H]2CC[C@@H](C)[C@@](O)(O2)C(=O)C(=O)N2CCCC[C@H]2C(=O)O[C@H]([C@H](C)C[C@@H]2CC[C@@H](OP(C)(C)=O)[C@H](OC)C2)CC(=O)[C@H](C)/C=C(\C)[C@@H](O)[C@@H](OC)C(=O)[C@H](C)C[C@H](C)/C=C/C=C/C=C/1C,Potency,[1],inactive
same,Potency,[2],11.8 nM (active)
same,Potency,[3],46.8 nM (active)
CC1(C)CC2C=C(C(=O)O)C3COC(=O)C(O)(CO)C23C1 (configuration not stated),Potency,[1],inactive
same,Potency,[2],inactive
same,Potency,[3],inactive
O=C(OC1C=C(CO)C2C(OC3OC(CO)C(O)C(O)C3O)OC=CC12)c1ccc(O)cc1 (configuration not stated),Potency,[1],inactive
same,Potency,[2],inactive
same,Potency,[3],inactive
CC(=O)OC1C(=O)C2(C)C(O)CC3OCC3(OC(C)=O)C2C(OC(=O)c2ccccc2)C2(O)CC(OC(=O)C(O)C(NC(=O)c3ccccc3)c3ccccc3)C(C)=C1C2(C)C (configuration not stated),Potency,[1],inactive
same,Potency,[2],5.2 nM (active)
same,Potency,[3],6.5 nM (active)
NC(=O)[C@H]1CCS[C@@H]2C[C@]3(CCCN3C(=O)Cc3ccc(NC(=O)COc4ccc(Cl)cc4Cl)cc3)C(=O)N12,Potency,[1],inactive
same,Potency,[2],7420 nM (active)
same,Potency,[3],5250 nM (active)
OC[C@H]1O[C@@H](OC(CCCCc2ccc(O)cc2)CCc2ccc(O)cc2)[C@H](O)[C@@H](O)[C@@H]1O (some centres not stated),Potency,[1],inactive
same,Potency,[2],inactive
same,Potency,[3],inactive
CC(C)O[C@@H]1O[C@H](CO)[C@@H](O)[C@H](O)[C@H]1O,Potency,[1],inactive
same,Potency,[2],inactive
same,Potency,[3],inactive
C=C[C@@](C)(O)CC/C=C(\C)C(=O)O[C@@H]1[C@@H]2O[C@]2(C)[C@H]2[C@H](O[C@@H]3O[C@H](CO)[C@@H](O)[C@H](O)[C@H]3O)OC=C[C@@]12O,Potency,[1],inactive
same,Potency,[2],inactive
same,Potency,[3],inactive
COc1cc(-c2ncn(/C=C\C(=O)OC(C)C)n2)cc(C(F)(F)F)c1,Potency,[1],inactive
same,Potency,[2],129 nM (active)
same,Potency,[3],129 nM (active)
C/C=C(/COC(=O)/C(C)=C/C)C(=O)OC(CC)c1ccc(OC)c(OC)c1 (configuration not stated),Potency,[1],inactive
same,Potency,[2],inactive
same,Potency,[3],inactive
COc1ccc(N(C)c2nc(C)nc3ccccc23)cc1,Potency,[1],inactive
same,Potency,[2],13.2 nM (active)
same,Potency,[3],11.8 nM (active)
CC1C=CC2CCCCC2C1CCC1CC(O)CC(=O)O1 (configuration not stated),Potency,[1],inactive
same,Potency,[2],inactive
same,Potency,[3],inactive
C/C(=C\CCC1(C)C2CCC(C2)C1(C)O)C(=O)O (configuration not stated),Potency,[1],inactive
same,Potency,[2],inactive
same,Potency,[3],inactive
C=C(C(=O)O)C1CCC2(C)CCC(O)C(C)(O)C2C1 (configuration not stated),Potency,[1],inactive
same,Potency,[2],inactive
same,Potency,[3],inactive
[N-]=[N+]=N[C@]1(CO)O[C@@H](n2ccc(=O)[nH]c2=O)[C@@H](O)[C@@H]1O,Potency,[1],inactive
same,Potency,[2],inactive
same,Potency,[3],inactive
O=C(OC[C@@]1(O)CO[C@@H](O[C@H]2[C@H](Oc3ccc(O)cc3)O[C@H](CO)[C@@H](O)[C@@H]2O)[C@@H]1O)c1ccc(O)cc1,Potency,[1],inactive
same,Potency,[2],inactive
same,Potency,[3],inactive
C(#Cc1nc2ncccc2nc1OCCN1CCCC1)c1ccccc1,Potency,[1],inactive
same,Potency,[2],2580 nM (active)
same,Potency,[3],2300 nM (active)
COCC1OC(OC(C)(C)C2CCC3(C)C=C(C4CCC5C4(C)CC(O)C4OC(C(C)(C)OC6OC(CO)C(O)C(O)C6NC(C)=O)CCC45C)CCC3O2)C(NC(C)=O)C(O)C1O (configuration not stated),Potency,[1],inactive
same,"activity change, negative = viability loss",[2],1.46% [at 9.23 µM]
same,outcome,[3],inactive [at 9.23 µM]
CC1CCC2(OC1)OC1CC3C4CCC5C[C@@H](O[C@@H]6O[C@H](CO[C@@H]7OC[C@@H](O)[C@H](O)[C@H]7O)[C@H](O)[C@H](O)[C@H]6O)CC[C@]5(C)C4CC[C@]3(C)C1C2C (some centres not stated),Potency,[1],inactive
same,Potency,[2],inactive
same,Potency,[3],inactive
CC12CCC(=O)C=C1C(O)CC1C2C(O)CC2(C)C1CC[C@]2(O)C(=O)CO (some centres not stated),Potency,[1],inactive
same,outcome,[2],inactive [at 9.23 µM]
same,"activity change, negative = cell killing",[3],-15% [at 9.23 µM]
CCC1C(=O)N(C)c2cnc(Nc3ccc(C(=O)NC4CCC(N5CCN(CC6CC6)CC5)CC4)cc3OC)nc2N1C(C)C (configuration not stated),Potency,[1],inactive
same,Potency,[2],18.3 nM (active)
same,Potency,[3],25.8 nM (active)
O=C(OCC1=CC(O)C2C=CO[C@@H](O[C@@H]3O[C@H](CO)[C@@H](O)[C@H](O)[C@H]3O)C12)c1ccccc1 (some centres not stated),Potency,[1],inactive
same,Potency,[2],inactive
same,Potency,[3],inactive
C[C@H](NC(c1cccc2[nH]c(=O)c(=O)[nH]c12)P(=O)(O)O)c1ccc(Br)cc1 (some centres not stated),Potency,[1],inactive
same,Potency,[2],inactive
same,Potency,[3],inactive
C/C=C1\[C@H](OC2OC(COC3OC(CO)C(O)C(O)C3O)C(O)C(O)C2O)OC=C(C(=O)OC)[C@H]1CC(=O)OCCc1ccc(O)cc1 (some centres not stated),Potency,[1],inactive
same,Potency,[2],inactive
same,Potency,[3],inactive
COc1ccc(C[C@H](N)C(=O)N[C@@H]2[C@H](O)[C@H](n3cnc4c(N(C)C)ncnc43)O[C@@H]2CO)cc1,Potency,[1],inactive
same,Potency,[2],325 nM (active)
same,Potency,[3],205 nM (active)
C[C@]1(CO)CCC[C@]2(C)C3=C(CCC12)COC3 (some centres not stated),Potency,[1],inactive
same,Potency,[2],inactive
same,Potency,[3],inactive
C/C1=C\CCC(C)CCO[C@@H]2O[C@H](CO[C@@H]3OC[C@H](O)[C@H](O)[C@H]3OC1=O)[C@@H](O)[C@H](O)[C@H]2O (some centres not stated),Potency,[1],inactive
same,Potency,[2],inactive
same,Potency,[3],inactive
C[C@@H]1O[C@@H](O[C@H]2[C@H](O)[C@@H](C(=O)O)O[C@@H](O[C@H]3CC[C@@]4(C)C(CC[C@]5(C)C4CC=C4C6CC(C)(C)CC[C@]6(C(=O)O)CC[C@]45C)C3(C)C)[C@@H]2O[C@@H]2OC[C@@H](O)[C@H](O)[C@H]2O)[C@H](O)[C@H](O)[C@H]1O (some centres not stated),Potency,[1],inactive
same,outcome,[2],inactive [at 9.23 µM]
same,outcome,[3],inactive [at 9.23 µM]
O=C(O[C@H]1[C@@H]2C[C@@H]3OC[C@](O)([C@@H]1Cl)[C@H]2C(O[C@@H]1O[C@H](CO)[C@@H](O)[C@H](O)[C@H]1O)O3)c1ccc(O)c(O)c1 (some centres not stated),Potency,[1],inactive
same,Potency,[2],inactive
same,Potency,[3],inactive
C=C1CC[C@@H]2[C@](C)(CO[C@@H]3O[C@H](CO)[C@@H](O)[C@H](O)[C@H]3O)[C@H](O)CC[C@@]2(C)[C@@H]1C/C=C1/C(=O)OC[C@H]1O,Potency,[1],inactive
same,Potency,[2],inactive
same,Potency,[3],inactive
CCOc1cc(C)c(Cl)cc1S(=O)(=O)n1cnc2ccccc21,Potency,[1],inactive
same,Potency,[2],inactive
same,Potency,[3],inactive
C[C@@H]1O[C@@H](O[C@H]2[C@H](O)[C@@H](O[C@@H]3O[C@H](CO)[C@@H](O)[C@H](O[C@@H]4O[C@H](CO)[C@@H](O)[C@H](O)[C@H]4O)[C@H]3O)[C@H](O[C@H]3CC[C@@]4(C)C(=CC[C@@H]5C4CC[C@@]4(C)C5C[C@@H]5OC6(CC[C@@](C)(CO[C@@H]7O[C@H](CO)[C@@H](O)[C@H](O)[C@H]7O)O6)[C@@H](C)[C@@H]54)C3)O[C@@H]2CO)[C@H](O)[C@H](O)[C@H]1O (some centres not stated),"activity change, negative = inhibition",[1],-1.49% [at 12.4 µM]
same,"activity change, negative = viability loss",[2],-19.9% [at 9.23 µM]
same,"activity change, negative = cell killing",[3],-26.3% [at 9.23 µM]
CC1(C)CCC2(C(=O)OC3OCC(O)C(O)C3O)CCC3(C)C(=CCC4C5(C)CC(O)C(OC6OC(COC7OCC(O)C(O)C7O)C(O)C(O)C6O)C(C)(C)C5CCC43C)C2C1 (configuration not stated),Potency,[1],inactive
same,"activity change, negative = viability loss",[2],-10.4% [at 9.23 µM]
same,"activity change, negative = cell killing",[3],-0.57% [at 9.23 µM]
COC(=O)C(C)C1CCC2(C)C(=O)C=CC(C)(O)C2C1O (configuration not stated),Potency,[1],inactive
same,Potency,[2],inactive
same,Potency,[3],inactive
COC(=O)/C=C/C12COC(C)(C)C1C(O)C(OC(C)=O)C1(C)C2CCC2(C)C(c3ccoc3)OC(=O)C3OC321 (configuration not stated),Potency,[1],inactive
same,Potency,[2],inactive
same,Potency,[3],inactive
CC(C)CC(=O)OC1OC=C(CO[C@@H]2O[C@H](CO)[C@@H](O)[C@H](O)[C@H]2O)C2CC(O)C(O)(CO)C12 (some centres not stated),Potency,[1],inactive
same,Potency,[2],inactive
same,Potency,[3],inactive
C=CC1C(OC2OC(CO)C(O)C(O)C2O)OC=C2C(=O)N3C(C(=O)O)Cc4c([nH]c5ccccc45)C3CC21 (configuration not stated),Potency,[1],inactive
same,Potency,[2],inactive
same,Potency,[3],inactive
CC(O)/C=C/C1(O)C(C)C(O[C@@H]2O[C@H](CO)[C@@H](O)[C@H](O)[C@H]2O)C(O)CC1(C)C (some centres not stated),Potency,[1],inactive
same,Potency,[2],inactive
same,Potency,[3],inactive
C[C@H](N)C(=O)N[C@@H](Cc1ccc(O)cc1)C(=O)N1CCC[C@H]1C(=O)NCC(=O)N[C@@H](CCCCN)C(=O)N[C@@H](Cc1ccccc1)C(N)=O,Potency,[1],inactive
same,"activity change, negative = viability loss",[2],0.961% [at 9.23 µM]
same,outcome,[3],inactive [at 9.23 µM]
